Our source for the Potency values is PubChem BioAssay (Tox21).

The nature of experiment [1]: Nuclear factor erythroid 2-related factor 2/antioxidant responsive element (Nrf2/ARE) small molecule agonists: qHTS cell viability counter screen in human keratinocytes (AID 1919968; active means well fitted curve in the direction sought with a large enough effect in the repeat runs; an effect the other way counts as inactive or inconclusive; further: nearly all actives have a fitted effect of over 55% in size; further: potency means the concentration at half of the fitted maximal effect). The method in brief:
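Cells of the KeratinoSens line were plated at 1,500 per well and left for 5 h before compound transfer from DMSO stocks. After a 23 h incubation (37 C, 5% CO2), CellTiter-Fluor was added. Signal was taken as fluorescence intensity 1 h later.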
(In general: Quantitative high-throughput screening tests each substance at several concentrations.)

The target in experiment [2] is Gonadotropin-releasing hormone receptor (Homo sapiens) (UniProt P30968). Description: Human gonadotropin-releasing hormone receptor (GnRHR) small molecule agonists, calcium flux assay in GnRHR-HEK293 cells (AID 1920063). Further: nearly all actives have a fitted effect of over 35% in size. The method in brief: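 Compounds dissolved in DMSO are pin-transferred onto dye-loaded GnRHR-HEK293 cells, which were seeded 18 h before at 37 C/5% CO2. Calcium signal is read as fluorescence intensity at 1 s intervals for 3 min.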

Experiment [3] concerns the target KiSS-1 receptor (Homo sapiens) (UniProt Q969F8). Description: Human kisspeptin (KISS1R) small molecule agonists, calcium flux assay in KISS1R-HEK293 cells (AID 1920064; active means well fitted curve in the direction sought with a large enough effect in the repeat runs; an effect the other way counts as inactive or inconclusive; further: potency means the concentration at half of the fitted maximal effect). The method in brief:
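Cell line: HEK293, stable human KISS1R. Dye loading 1 h at 37 C after 18 h culture. Read: kinetic fluorescence, 480/540 nm, 3 min at 1 s intervals.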
For orientation: Calcium assays in cells follow changes in intracellular calcium, usually with a dye or a luminescent sensor.

Experiment [4] can be described thus: G protein-coupled receptor (GPCR) small molecule agonists, calcium flux assay: HEK293 wild type cell line counter screen (AID 1920065). The method, boiled down: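 Tox21 10K compounds, 15 concentrations each in triplicate, pin-transferred in DMSO onto dye-loaded cells; kinetic read at 480/540 nm for 3 min, 1 s intervals.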
The nature of experiment [5]: p53 small molecule agonists, cell-based qHTS assay with human liver microsomes (AID 1963577).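 Further: p53 response element beta-lactamase reporter cells with liver microsomes plus NADPH.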 The method in brief:
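Steps: plate p53RE-bla cells, incubate 5 h at 37 C; add compound in DMSO; add microsomes (0.5 mg/mL final) and NADPH (0.5 mg/mL final); incubate 16 h at 37 C; add LiveBLAzer, 2 h RT; read fluorescence.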

Experiment [6] in a line: p53 small molecule agonists, cell-based qHTS assay with rat liver microsomes (AID 1963578). The method, boiled down: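 Metabolic activation is supplied by rat liver microsomes with NADPH (each 0.5 mg/mL final). p53RE-bla cells incubate with compound 16 h at 37 C; reporter activity is measured by LiveBLAzer fluorescence.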
Experiment [7] is described as follows: p53 small molecule agonists, cell-based qHTS assay with human liver microsomes: qHTS cell viability counter screen (AID 1963579). Further: nearly all actives have a fitted effect of over 45% in size. The method, boiled down: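 After the 460/530 nm beta-lactamase read, CellTiter-Glo was added to the same wells and luminescence measured after 30 min at room temperature, giving viability of p53RE-bla cells treated 16 h with compounds plus microsomes and NADPH.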

The nature of experiment [8]: p53 small molecule agonists, cell-based qHTS assay with rat liver microsomes: qHTS cell viability counter screen (AID 1963580). Further: nearly all actives have a fitted effect of over 45% in size. The method in brief:
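Cytotoxicity counter screen: intracellular ATP read by CellTiter-Glo luminescence in the p53 reporter wells. HCT-116 p53RE-bla cells were treated for 16 h at 37 C alongside rat liver microsomes and NADPH, each 0.5 mg/mL final.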

A short description of experiment [9]: p53 small molecule agonists, cell-based qHTS assay: qHTS cell viability counter screen (AID 1963581). Further: nearly all actives have a fitted effect of over 45% in size. The method in brief: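 ATP content measured by luminescence in HCT-116 p53RE-bla cells treated 16 h at 37 C, same wells as the reporter screen.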
The nature of experiment [10]: p53 small molecule agonists, cell-based qHTS assay (AID 1963582; active means well fitted activation curve with a large enough effect in the signal ratio in the repeat runs, not every such curve was filed as active; the % refers to the signal ratio; further: potency means the concentration at half of the fitted maximal effect). The method, boiled down: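 16 h compound exposure (37 C) of p53 response element–bla cells, preceded by 5 h recovery at 37 C/5% CO2; read-out via LiveBLAzer B/G FRET substrate, 2 h RT, fluorescence intensity.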
For experiment [11], the target named is 5-hydroxytryptamine receptor 2A (Homo sapiens) (UniProt P28223). Description: 5-hydroxytryptamine receptor 2A (HTR2A) small molecule antagonists, cell-based qHTS assay (AID 1963586). Further: nearly all actives have a fitted effect of over 45% in size. Further: potency means the concentration at half of the fitted maximal effect. The method, boiled down:
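CHO cells stably expressing human HTR2A were plated for 18 h at 37 C, then loaded with calcium dye for 1 h. Compounds were preincubated 5 min at room temperature before DOI (4 nM solution) was added. Kinetic fluorescence was read for 3 min.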

For experiment [12] the target is unchanged. Description: 5-hydroxytryptamine receptor 2A (HTR2A) small molecule agonists, cell-based qHTS assay (AID 1963587). Further: nearly all actives have a fitted effect of over 30% in size. Further: potency means the concentration at half of the fitted maximal effect. The method in brief: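 Kinetic calcium-flux fluorescence (2 min, 1 sec intervals) after compound addition in agonist mode. HTR2A-CHO cells were cultured 18 h, then dye-loaded 1 h at 37 C.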
The target of experiment [13] is Muscarinic acetylcholine receptor M1 (Homo sapiens) (UniProt P11229). Description: Cholinergic receptor muscarinic 1 (CHRM1) small molecule antagonists, cell-based qHTS assay (AID 1963588). Further: nearly all actives have a fitted effect of over 40% in size. The method in brief: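 Compounds were tested at 15 concentrations in three independent runs. Dye-loaded CHRM1-CHO cells were exposed 5 min at room temperature before stimulation by acetylcholine added at 50nM. Intracellular calcium was read kinetically on FDSS for 3 min.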

The target is the same in experiment [14]. Description: Cholinergic receptor muscarinic 1 (CHRM1) small molecule agonists, cell-based qHTS assay (AID 1963589). Further: nearly all actives have a fitted effect of over 35% in size. The method, boiled down: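 Homogeneous fluorescence calcium flux, agonist mode. Human M1-expressing CHO cells; compound dosed at 15 concentrations, three independent runs; signal sampled every 1 sec.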
Experiment [15] in a line: cAMP Responsive Elements (CRE) small molecule antagonists, cell-based qHTS assay (AID 1963591; active means well fitted inhibition curve with a large enough effect in the signal ratio in the repeat runs, not every such curve was filed as active; the % refers to the signal ratio). The method in brief:
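First, CRE-bla HEK293T cells settled 18 h at 37 C. Next, compound and 0.25 uM final NKH477 were applied for 3 h. Last, LiveBLAzer B/G substrate was loaded for 2 h at room temperature.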

Experiment [16] addresses Beta-2 adrenergic receptor (Homo sapiens) (UniProt P07550). Description: Adrenergic beta2 receptor (ADRB2) small molecule antagonists, cell-based qHTS assay (AID 1963592). Further: series mostly up to about 92 µM; nearly all actives have a fitted effect of over 50% in size. The method, boiled down: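 Assay format: CHO-ADRB2 cells, 18-20hr seeding at 37C/5% CO2, then compound plus 1nM isoproterenol agonist mix for 0.5hr RT. Homogeneous time-resolved fluorescence cAMP detection after 1hr, expressed as 665/615 nm ratio.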

The target in experiment [17] is D(2) dopamine receptor (Homo sapiens) (UniProt P14416). Description: Dopamine D2 receptor (DRD2) small molecule agonists, cell-based qHTS assay (AID 1963594). Further: nearly all actives have a fitted effect of over 35% in size. The method in brief: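 cAMP accumulation in DRD2-HEK293 cells measured by HTRF after 1 h detection; compounds added 10 min before NKH477 (200nM […]) forskolin-analogue stimulation, 30 min at room temperature, with Ro20-1724 present at 0.1 mM final.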

The target is the same in experiment [18]. Description: Dopamine D2 receptor (DRD2) small molecule antagonists, cell-based qHTS assay (AID 1963595; active means well fitted inhibition curve with a large enough effect in the signal ratio in the repeat runs, with a control signal flat; the % refers to the signal ratio). The method in brief: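 Cells were plated and grown for 24 h at 37 °C. Ro20-1724 (0.1 mM final) went in first, then compound for 10 min. NKH477 (200 nM) with quinpirole (12 nM) followed for 30 min at RT, then HTRF detection reagents for 1 h.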
Experiment [19] in a line: cAMP Responsive Elements (CRE) small molecule agonists, cell-based qHTS assay (AID 1963590). The method in brief:
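HEK 293T cells stably bearing CRE-bla were plated at 2,000 cells per well and rested 18 h. Compounds, positive controls or DMSO were added for 3 h at 37 C. LiveBLAzer B/G substrate was then loaded for 2 h at room temperature.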

Structures are written as SMILES. Inconclusive results are not listed. Active and inactive are the calls of the source. Unless noted, the call rests on the fitted dose curve.

Sequence of 5-hydroxytryptamine receptor 2A (Homo sapiens) (P28223 whole entry, looked up): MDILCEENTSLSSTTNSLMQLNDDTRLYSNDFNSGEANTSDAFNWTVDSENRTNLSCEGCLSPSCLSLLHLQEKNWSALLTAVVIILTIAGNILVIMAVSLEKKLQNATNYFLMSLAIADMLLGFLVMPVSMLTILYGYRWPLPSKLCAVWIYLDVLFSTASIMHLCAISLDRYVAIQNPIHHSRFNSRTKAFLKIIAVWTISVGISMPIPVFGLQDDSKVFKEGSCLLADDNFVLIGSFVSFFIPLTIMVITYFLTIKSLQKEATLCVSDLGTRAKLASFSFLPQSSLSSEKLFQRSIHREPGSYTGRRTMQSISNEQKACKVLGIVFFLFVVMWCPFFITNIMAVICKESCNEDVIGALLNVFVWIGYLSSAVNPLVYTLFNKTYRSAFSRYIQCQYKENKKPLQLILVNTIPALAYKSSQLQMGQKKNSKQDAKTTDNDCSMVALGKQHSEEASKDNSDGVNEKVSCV
Sequence of Beta-2 adrenergic receptor (Homo sapiens) (P07550 whole entry, looked up): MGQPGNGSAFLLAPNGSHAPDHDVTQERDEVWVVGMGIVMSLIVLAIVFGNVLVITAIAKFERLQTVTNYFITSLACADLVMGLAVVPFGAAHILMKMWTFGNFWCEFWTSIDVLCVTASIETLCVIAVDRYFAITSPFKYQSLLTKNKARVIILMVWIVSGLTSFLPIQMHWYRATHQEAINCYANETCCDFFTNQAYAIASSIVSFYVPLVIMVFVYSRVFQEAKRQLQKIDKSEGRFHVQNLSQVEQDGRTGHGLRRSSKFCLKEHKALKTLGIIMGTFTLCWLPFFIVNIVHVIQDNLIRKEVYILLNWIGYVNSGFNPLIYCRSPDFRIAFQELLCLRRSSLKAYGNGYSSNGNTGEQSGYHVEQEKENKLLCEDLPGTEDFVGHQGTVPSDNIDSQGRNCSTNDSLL
Sequence of Gonadotropin-releasing hormone receptor (Homo sapiens) (P30968 whole entry, looked up): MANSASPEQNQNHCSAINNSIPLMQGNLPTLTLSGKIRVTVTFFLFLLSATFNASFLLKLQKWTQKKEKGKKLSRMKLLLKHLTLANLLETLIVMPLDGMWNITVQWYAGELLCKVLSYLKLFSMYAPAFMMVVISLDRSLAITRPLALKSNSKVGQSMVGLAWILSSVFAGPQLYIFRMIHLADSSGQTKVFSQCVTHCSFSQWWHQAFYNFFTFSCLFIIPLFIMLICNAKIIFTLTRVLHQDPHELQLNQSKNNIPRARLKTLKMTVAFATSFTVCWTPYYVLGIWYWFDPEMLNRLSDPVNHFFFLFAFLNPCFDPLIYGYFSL
Sequence of D(2) dopamine receptor (Homo sapiens) (P14416 whole entry, looked up): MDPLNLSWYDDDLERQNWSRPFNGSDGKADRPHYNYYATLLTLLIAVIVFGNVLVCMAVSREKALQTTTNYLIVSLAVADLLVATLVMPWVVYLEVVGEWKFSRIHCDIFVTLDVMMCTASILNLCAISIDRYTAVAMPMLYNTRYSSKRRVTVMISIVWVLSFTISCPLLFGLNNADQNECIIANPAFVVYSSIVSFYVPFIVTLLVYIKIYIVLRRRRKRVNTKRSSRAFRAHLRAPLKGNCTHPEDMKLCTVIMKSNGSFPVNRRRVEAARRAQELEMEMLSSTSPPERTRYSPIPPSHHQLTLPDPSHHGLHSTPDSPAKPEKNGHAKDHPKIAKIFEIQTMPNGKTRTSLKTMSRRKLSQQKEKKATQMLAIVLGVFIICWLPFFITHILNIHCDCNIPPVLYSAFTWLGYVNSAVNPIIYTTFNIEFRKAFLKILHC
Sequence of Muscarinic acetylcholine receptor M1 (Homo sapiens) (P11229 whole entry, looked up): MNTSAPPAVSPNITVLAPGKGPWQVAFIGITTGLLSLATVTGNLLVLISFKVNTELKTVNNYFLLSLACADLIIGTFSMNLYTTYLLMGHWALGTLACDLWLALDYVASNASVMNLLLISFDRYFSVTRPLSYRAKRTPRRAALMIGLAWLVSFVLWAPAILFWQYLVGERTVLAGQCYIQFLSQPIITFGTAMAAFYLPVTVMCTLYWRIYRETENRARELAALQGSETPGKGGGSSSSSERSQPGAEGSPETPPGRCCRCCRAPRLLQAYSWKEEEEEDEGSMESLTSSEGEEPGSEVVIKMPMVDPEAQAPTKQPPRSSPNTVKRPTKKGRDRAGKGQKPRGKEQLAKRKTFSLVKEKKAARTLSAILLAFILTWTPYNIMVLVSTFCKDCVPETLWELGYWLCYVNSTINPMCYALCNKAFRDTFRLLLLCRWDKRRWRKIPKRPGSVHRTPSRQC
Sequence of KiSS-1 receptor (Homo sapiens) (Q969F8 whole entry, looked up): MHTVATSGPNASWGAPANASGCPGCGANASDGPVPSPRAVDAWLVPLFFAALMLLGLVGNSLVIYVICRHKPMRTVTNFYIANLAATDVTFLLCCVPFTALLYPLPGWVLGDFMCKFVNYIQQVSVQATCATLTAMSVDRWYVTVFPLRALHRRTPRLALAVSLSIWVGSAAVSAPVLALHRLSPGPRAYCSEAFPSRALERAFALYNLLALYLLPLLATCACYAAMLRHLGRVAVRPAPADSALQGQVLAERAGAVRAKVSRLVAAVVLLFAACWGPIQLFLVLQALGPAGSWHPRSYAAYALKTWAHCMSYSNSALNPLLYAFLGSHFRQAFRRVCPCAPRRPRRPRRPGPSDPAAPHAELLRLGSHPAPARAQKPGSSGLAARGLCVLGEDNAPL

Consider `CC(C)Br`, for which the Potency result in [1], in experiment [2], in experiment [3], in experiment [4], in experiment [5] and in experiment [6] was “inactive” each time. Besides, the Potency entry in experiment [7], in experiment [8], in experiment [9], in [10], in experiment [11] and in experiment [12] was “inactive” throughout. Also, the Potency entry in [13], in experiment [14], in [15], in experiment [16], in [17] and in experiment [18] was “inactive” each time.

For the molecule `Clc1ccc(-c2ccc(Cl)c(Cl)c2Cl)c(Cl)c1Cl`, the Potency in experiment [1] was 51.9 µM (active). Besides, the Potency entry in experiment [2], in [3], in experiment [4], in [5], in [6] and in experiment [7] was “inactive” each time. Also, the Potency entry in [8], in experiment [9], in experiment [11], in experiment [12], in experiment [13] and in [14] was “inactive” in each case. For the same molecule, the Potency result in [15], in [16] and in experiment [17] was “inactive” each time.

In the case of `CCCCCCC[CH2][Sn]([Cl])([Cl])[CH2]CCCCCCC`, the Potency was 30.6 µM (active) in experiment [1] and 48.9 µM (active) in experiment [3]. The Potency result in [2], in experiment [4], in experiment [5], in experiment [6], in experiment [7] and in [8] was “inactive” each time. In addition, the Potency result in [9], in [11], in experiment [12], in [13], in experiment [14] and in [19] was “inactive” each time. For the same molecule, the Potency result in [16], in experiment [17] and in [18] was “inactive” each time.

With `CCCCN(N=O)C(=N)N[N+](=O)[O-]`, the Potency entry in experiment [1], in experiment [2], in [3], in [4], in experiment [5] and in [6] was “inactive” each time. Also, the Potency result in experiment [7], in experiment [8], in experiment [9], in experiment [11], in [12] and in [13] was “inactive” in each case. For the same molecule, the Potency result in [14], in [16], in experiment [17] and in experiment [18] was “inactive” throughout. In addition, in experiment [10], the Potency is 37.1 µM (active).

Turning to `CCCN(CC)CC1COC2(CCC(C(C)(C)C)CC2)O1` (stereo unspecified), the Potency result in [1], in [2], in [3], in experiment [4], in experiment [5] and in experiment [6] was “inactive” each time. Also, the Potency entry in experiment [7], in [8], in experiment [9], in experiment [10], in [13] and in [14] was “inactive” each time. For the same molecule, the Potency entry in [19], in experiment [15], in experiment [16], in [17] and in [18] was “inactive” throughout. Moreover, the Potency was 10.6 µM (active) in experiment [11] and 43.6 µM (active) in experiment [12].

Regarding `O=C(O)CBr`, the Potency entry in [1], in experiment [2], in experiment [3], in experiment [4], in experiment [5] and in experiment [6] was “inactive” in each case. Besides, the Potency result in [7], in experiment [8], in experiment [9], in [10], in experiment [11] and in [12] was “inactive” throughout. The Potency entry in experiment [19], in [15], in [17] and in [18] was “inactive” in each case.

Regarding `C=CC(=O)OCCN(C)C`, the Potency result in [1], in experiment [2], in experiment [3], in experiment [4], in experiment [5] and in experiment [6] was “inactive” in each case. In addition, the Potency result in [7], in [8], in experiment [9], in [10], in experiment [12] and in experiment [13] was “inactive” each time. The Potency result in experiment [14], in [19], in experiment [15], in experiment [16], in experiment [17] and in experiment [18] was “inactive” in each case.
